Tested on: Vero E6 infected with SARS-CoV-2
Assay: inhibition of SARS-CoV-2 cytopathic effect; higher = more antiviral protection, active = above 15
Conditions: 48 h

Structure (SMILES)	inhibition of SARS-CoV-2 cytopathic effect (1 nM)	inhibition of SARS-CoV-2 cytopathic effect (8.33 nM)	inhibition of SARS-CoV-2 cytopathic effect (100 nM)	inhibition of SARS-CoV-2 cytopathic effect (833.33 nM)	inhibition of SARS-CoV-2 cytopathic effect (10000 nM)
CC(C)(C)c1ccc(-c2nc3ccccc3[nH]2)cc1	-0.43% (inactive)	-0.22% (inactive)	1.49% (inactive)	3.96% (inactive)	4.75% (inactive)
Clc1ccc2nsnc2c1NC1=NCCN1 [tizanidine]	2.21% (inactive)	4.56% (inactive)	1.5% (inactive)	2.93% (inactive)	0.03% (inactive)
Cc1c(NC(=O)c2cccnc2)c(=O)n(-c2ccccc2)n1C [nifenazone]	-4.14% (inactive)	0.87% (inactive)	1.34% (inactive)	-1.46% (inactive)	0.61% (inactive)
CC(C)(C)NC(=O)[C@@H](c1cccnc1)N(C(=O)c1ccco1)c1ccc(C(C)(C)C)cc1	-0.21% (inactive)	1.78% (inactive)	0.92% (inactive)	-2.61% (inactive)	-3.73% (inactive)
Nc1ccc(C(=O)NCC(=O)O)cc1 [4-aminohippuric-acid]	-2.16% (inactive)	-0.24% (inactive)	-0.14% (inactive)	0.71% (inactive)	-1.9% (inactive)
O=C(O)Cc1cccc2c(=O)cc(-c3ccccc3)oc12 [mitoflaxone]	1.27% (inactive)	0.65% (inactive)	1.42% (inactive)	1.5% (inactive)	0.08% (inactive)
Cn1cnc2c(NCc3ccccc3)nc(NCCO)nc21 [olomoucine]	1.4% (inactive)	1.88% (inactive)	1.77% (inactive)	-0.46% (inactive)	-0.63% (inactive)
COCCCOc1cc(C[C@@H](C[C@H](N)[C@@H](O)C[C@H](C(=O)NCC(C)(C)C(N)=O)C(C)C)C(C)C)ccc1OC [aliskiren-hemifumarate]	0.8% (inactive)	-0.18% (inactive)	-1.58% (inactive)	-0.63% (inactive)	-0.23% (inactive)
C[C@H](N)C(=O)N[C@@]1(C(=O)O)C[C@@H](Sc2nnc[nH]2)[C@H]2[C@H](C(=O)O)[C@H]21	-2.66% (inactive)	-4.35% (inactive)	-3.65% (inactive)	-1.13% (inactive)	0.56% (inactive)
CCCn1c(=O)c2[nH]cnc2n(-c2ccc(Cl)cc2)c1=O [arofylline]	-3.55% (inactive)	-1.13% (inactive)	0.16% (inactive)	-6.97% (inactive)	-3.81% (inactive)
CC(=O)N(CC(O)CO)c1c(I)c(C(=O)NCC(O)CO)c(I)c(C(=O)NCC(O)CO)c1I (stereo not given) [iohexol]	-1.99% (inactive)	-0.81% (inactive)	-1.68% (inactive)	-0.74% (inactive)	2.67% (inactive)
Cc1cn([C@@H]2C[C@@H](O)[C@H](CO)O2)c(=O)[nH]c1=O [telbivudine]	1% (inactive)	-1.65% (inactive)	-1.15% (inactive)	-0.26% (inactive)	2.12% (inactive)
Fc1cc(-c2cccc3ncc(-c4cnn(C5CCNCC5)c4)nc23)cc(F)c1CN1CCOCC1	1.49% (inactive)	2.64% (inactive)	-2.32% (inactive)	-1.44% (inactive)	63.3% (active)
CC(C)Nc1cc(-c2c[nH]c(C(=O)N[C@H](CO)c3cccc(Cl)c3)c2)c(Cl)cn1	-2.18% (inactive)	0.33% (inactive)	-2.23% (inactive)	-5.21% (inactive)	-6.01% (inactive)
COc1ccc(C(=O)N2CCCc3cc(C4=NNC(=O)SC4C)ccc32)cc1OC (stereo not given)	-1.28% (inactive)	2.27% (inactive)	0.07% (inactive)	0.74% (inactive)	4.36% (inactive)
COC(=O)N1CC[C@@H]2[C@H]1CCC[C@@]2(O)C#Cc1cccc(C)c1 [mavoglurant]	0.66% (inactive)	-0.18% (inactive)	2.27% (inactive)	-1.9% (inactive)	-0.19% (inactive)
COc1ccc(-c2sc(NC(=O)C(C)(C)C)nc2C)cc1S(=O)(=O)Nc1ccc(O)cc1 [PI4KIII-beta-inhibitor-1]	-2.8% (inactive)	-1.82% (inactive)	0.52% (inactive)	0.18% (inactive)	5.19% (inactive)
Cc1ccc(C)c(OCCCC(C)(C)C(=O)O)c1 [gemfibrozil]	0.62% (inactive)	-0.19% (inactive)	-0.2% (inactive)	0.31% (inactive)	-0.46% (inactive)

From the supplement of paper PMC13380429
